Lassa entry inh: qHTS for Inhibitors of binding or entry into cells for Lassa Virus; Lassa virus pseudotype entry inhibition, cell reporter; Potency, µM (highest dose often 37.9 µM), inactives show top-dose activity change, negative = inhibition, usual class: inhibitors; hit rate 1.2% among 300,000; calls by dose curve; tested in HEK293 cells; note: potency is the fitted concentration of half-maximal effect; nearly all actives have a fitted effect of over 50% in size
VACV mCherry inh: qHTS for Stage-Specific Inhibitors of Vaccinia Orthopoxvirus: mCherry Reporter Primary qHTS | Vaccinia virus mCherry reporter infection, fluorescence | Potency, µM (series often up to 36.5 µM), for the others: at the highest dose activity change, negative = inhibition, actives largely listed as inhibitors | hit rate 0.63% among 310,000; calls by dose curve; tested in A549 cells; note: potency is the fitted concentration of half-maximal effect; nearly all actives have a fitted effect of over 35% in size
HCMV antiviral: qHTS Assay for inhibitors of the human cytomegalovirus (HCMV) | HFF cells, HCMV-luciferase reporter, 72 h; hits give low values | hit rate 4.5% among 410,000 | activity change, negative = inhibition, % at 57.5 µM; in the data active = activity change below about -60%; inconclusive = no clear call, values can overlap the other calls; inactive = above about -39%
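Screen run at 2 compound doses on HFFs infected with reporter HCMV, MOI 1 PFU/cell. Luciferase activity from cell lysates at 72 h post infection gave inhibition relative to buffer-only and Salinomycin wells.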
VACV Venus inh: qHTS for Stage-Specific Inhibitors of Vaccinia Orthopoxvirus: Venus Reporter Primary qHTS; Vaccinia virus Venus reporter expression, fluorescence; hit rate 0.46% among 330,000; AID 720580, 2013; Potency, µM (doses to about 36.5 µM), for the others: top-dose activity change, negative = inhibition, hits mostly inhibitors; calls by dose curve; tested in A549 cells; note: potency is the fitted concentration of half-maximal effect; nearly all actives have a fitted effect of over 30% in size
FMDV antiviral: High Throughput Screening for Foot and Mouth Disease Virus Antivirals; Potency, µM (highest dose often 57.9 µM), inactives show at the top dose activity change, negative = inhibition, actives largely listed as inhibitors; hit rate 1.2% among 410,000; AID 1159524, 2015; FMDV antiviral cell-based qHTS; calls by dose curve; tested in HEK293T cells; note: read-out not given here; potency is the fitted concentration of half-maximal effect; nearly all actives have a fitted effect of over 45% in size
MARV entry inh: qHTS for inhibitors of binding or entry into cells for Marburg Virus; Potency, µM (series often up to 37.8 µM), for inactives: at the highest dose activity change, negative = inhibition, most hits filed as inhibitors; hit rate 1.8% among 300,000; Marburg virus pseudotyped entry inhibition, cell reporter; calls by dose curve; tested in HEK293 cells; note: potency is the fitted concentration of half-maximal effect
* = called active by the depositor; i = inactive; u = inconclusive; x = not tested or not shown; [ ] = remark or other dose. The list is not random: actives were taken first. Their share in the collection is about 6.5%. % is set by controls: 0 for no effect and ±100 for the full control effect.

SMILES	Lassa entry inh	VACV mCherry inh	HCMV antiviral	VACV Venus inh	FMDV antiviral	MARV entry inh
COc1ccc(OC)c(CNC(=O)Cc2ccc(NC(=O)N3CCSc4ncccc43)cc2)c1	2%[46.1 µM]	-14%	0	-14%	u	x
N=c1nc(N)nc2n1NC(c1ccc(F)cc1)=CS2	u	u	-88*	u	28%	u
O=C(c1cccc(F)c1)N1CC(=O)N2[C@@H](CO)[C@@H](c3ccc(Br)cc3)[C@@H]2C1	x	x	0	x	x	x
O=C(NC(c1ccccc1)c1c(O)ccc2ccccc12)c1ccccc1Cl (stereo not given)	u	x	17	x	u	-28%
Cc1ccc(C(=O)OCC(=O)Nc2nc(-c3ccccc3)cs2)cc1NC(=O)c1ccco1	u	u	-26	u	25µM*	u
COc1ccccc1N1C(=O)c2cccc3c(Cl)ccc(c23)C1=O	u	-7%	-82*	-6%	-29%	1%
CCC(Oc1ccc(F)cc1)C(=O)Nc1cc(-c2ccc(C)cc2)no1 (stereo not given)	4%[46.1 µM]	-13%	32	-13%	-3%	-11%[46.1 µM]
CN1CCN(c2ncc3nc(CCc4ccccc4)c(=O)n(Cc4ccc(F)cc4)c3n2)CC1	x	x	x	x	-12%	x
COc1ccc(CNc2nc(Cl)nc3nc[nH]c23)cc1	x	3%	x	-17%	x	x
Cc1ccc(Nc2nc(N)c([N+](=O)[O-])c(N3CCCC(C)C3)n2)cc1C (stereo not given)	-6%	-10%	-62*	-3%	u	2.2µM*
Cc1ccc(NC(=O)COc2ccccc2)c(NC(=O)c2ccccc2C)c1	21%	-1%	-64*	-5%	-14%	4%
CS(=O)(=O)c1ccc(/C=C2\C=Cc3ccccc32)cc1	x	2%	x	-9%	x	x
CCOc1cccc(C=NNC(=O)C(=O)Nc2cccc(C(F)(F)F)c2)c1O	x	x	-62*	x	x	x
NC(=O)C1=CN(C2OC(COP(=O)(O)OP(=O)(O)OC[C@H]3O[C@@H](n4cnc5c(N)ncnc54)[C@H](OP(=O)(O)O)[C@H]3O)C(O)C2O)C=CC1 (stereo not given in full)	x	x	x	x	x	-6%
CCCCNC(C(=O)Nc1ccc([N+](=O)[O-])cc1Br)c1ccccc1 (stereo not given)	12%	-2%	-26	-5%	-18%	u
CCOC(=O)N1CCC(NC(=O)CCc2c(C)nc3nc(C)nn3c2C)CC1	3%	-5%	-28	-2%	-1%	-5%
COc1ccccc1CNC(=O)Cn1c(-c2ccc(F)cc2)cc(C(C)=O)c1C	3%[46.1 µM]	-21%	u	-21%	-15%	x
CCCCn1c(=O)[nH]c(=O)c2c1nc(-c1ccccc1F)n2Cc1ccccc1OC	11µM*	-8%	1	-23%	u	u
O=C1c2ccccc2C(=O)N1c1ccc(S(=O)(=O)N2CCOCC2)cc1	x	1%	x	-9%	x	x
C[C@@H]1CN([C@H](C)CO)C(=O)c2cc(Br)cnc2O[C@H]1CN(C)C(=O)Cc1ccncc1	x	u	-6	1.3µM*	-5%	x
Cc1sc2ncnc(N3CCOCC3)c2c1C	2%	-15%	-66*	-7%	u	7%
Cc1ccc(NC2=C(N3CCCCC3)C(=O)c3ccccc3C2=O)cc1	u	i	-103*	-14%	x	u
Clc1ccc(C(c2nnnn2C2CCCC2)N2CCN(c3nc4ccccc4s3)CC2)cc1 (stereo not given)	-14%	-4%	-27	5%	6%	u
Cc1cc(NC(=O)CSCC(=O)Nc2ccccc2Oc2ccccc2)no1	u	-2%	-37	-11%	u	2.8µM*
O=C(Nc1ccc(Nc2ccccc2)cc1)C(Cl)Cl	u	u	-64*	u	13%	u
SMILES	Lassa entry inh	VACV mCherry inh	HCMV antiviral	VACV Venus inh	FMDV antiviral	MARV entry inh
C=CCN1CC[C@]23c4c5ccc(O)c4OC2C(=O)CC[C@]3(O)C1C5 (stereo not given in full)	x	-12%	x	-8%	-3%	x
Nc1nc2ccccc2n1CCOc1ccc(Cl)cc1	1%	-26%	-21	-24%	-4%	u
Cc1nn(Cc2ccc(Cl)c(Cl)c2)c(C)c1NC(=O)c1sc2ccccc2c1Cl	u	u	-18	-36%	32µM*	-3%[46.1 µM]
Cc1cc(N2CCC(C)CC2)nc(-c2ccccc2O)n1	x	x	-29	x	-23%	x
Cc1ccccc1CN1[C@H](C)[C@H](c2ccccc2)OCCS1(=O)=O	x	-26%	x	-16%	x	x
CCC(C(=O)Nc1ccsc1C(=O)OC)c1ccccc1 (stereo not given)	15%	-5%	-67*	0%	u	10%[46.1 µM]
CCCCN(CCCN)c1ccc(Br)cn1	x	-1%	x	-21%	x	x
COC(=O)C1CCN(Cc2ccc3c(c2)CN(C(=O)c2cc(C)nc(C)n2)CCO3)CC1	x	-16%	x	-9%	5%	x
COc1ccc(-c2cn[nH]c2-c2ccc(OCc3ccc([N+](=O)[O-])cc3)cc2O)cc1OC	x	x	-96*	x	16µM*	x
Cc1ccc2nc(CSc3nnc(-c4ccco4)n3-c3ccccc3)cc(=O)n2c1	26%	x	-105*	x	-2%	5%
NS(=O)(=O)c1ccc(N/N=C/c2ccccn2)c([N+](=O)[O-])c1	u	x	-64*	x	-3%	u
O=C(Nc1ccc2c(c1)CCC2)c1ccc(F)cc1	u	-26%	51	-19%	-3%	11µM*
Cc1cccc(N2CCN(C(=O)CN3C(=O)COc4ccc(S(=O)(=O)N5CCCCCC5)cc43)CC2)c1C	6%[46.1 µM]	-15%	-73*	-18%	-22%	1%[46.1 µM]
C=CCc1cc(Cl)ccc1OCCCNC(C)C	u	i	-26	-6%	-9%	u
CCC(=O)Nc1cccc(C2=NOC3(C2)C[C@@H](C(N)=O)N(C(=O)CC(c2ccccc2)c2ccccc2)C3)c1 (stereo not given in full)	x	-2%	-67*	-14%	27%	x
CCCCNC(=O)[C@@H]1CC=C[C@@H]2CCN(CCCC)C(=O)[C@@H]21	x	-13%	x	-8%	x	x
COc1ccc(-c2noc(N3CCC(C(=O)N4CCN(c5ccccc5OC)CC4)CC3)n2)cc1	u	-3%[7.34 µM]	-77*	-18%[7.34 µM]	0%	x
CCOC(=O)N1CCc2c(sc3c2c(=O)n(-c2ccc(Cl)cc2)c(=O)n3CC(C)C)C1	-15%[46.1 µM]	-14%	-65*	-16%	-3%	9%[46.1 µM]
CCCC(=O)NC(c1ccc(Cl)cc1)c1ccc2cccnc2c1O (stereo not given)	4µM*	u	-100*	u	-9%	3.5µM*
Nc1ccc2nc(-c3ccccc3)c(-c3ccccc3)nc2c1	-17%	u	47	12%	-23%	-10%[46.1 µM]
CCc1ccccc1NC(=S)NCCSc1ccc(Cl)cc1	u	-14%	-88*	-9%	1%	u
O=C(NN1C(=O)c2ccc(-c3ccc4c(c3)C(=O)N(NC(=O)c3cccnc3)C4=O)cc2C1=O)c1cccnc1	20%[46.1 µM]	-16%	-77*	-15%	1%	-10%
COc1ccc(-n2cnc3cc(C(=O)NCCC4=CCCCC4)ccc32)cc1	u	-11%	-17	-8%	0%	x
Cc1ccc(-c2nc3cnccn3c2Nc2ccc(C(C)C)cc2)o1	x	-9%	x	-7%	x	x
COc1cccc(-c2nn(-c3ccccc3)cc2C(=O)n2nnc3ccccc32)c1	-1%	-5%	35	0%	40µM*	11%
